Compound activity: PubChem BioAssay, National Center for Advancing Translational Sciences (NCATS)
Hits are enriched below; roughly 19% of the tested compounds scored in any of these assays.
HT1080 IDH1KD tx: qHTS for induction of synthetic lethality in tumor cells producing 2HG: qHTS for the HT-1080-IDH1KD cell line. Potency, µM (series often up to 46.1 µM), without a hit: at the top dose activity, negative = toxicity, usual class: cytotoxic. 360,000 tested, 2% active. HT-1080 IDH1 knockdown viability, ATP luminescence, 48 h;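 also: potency is read from the fitted curve at half-maximal effect; 0% = DMSO wells and -100% = cell-free medium wells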
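In this qHTS, HT-1080 cells depleted of IDH1 are exposed for 48 h at 37 °C to compound titrations. Toxicity is scored from CellTiter-Glo luminescence, with DMSO as full viability and medium alone as none.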
HT1080NT lethal: qHTS for induction of synthetic lethality in tumor cells producing 2HG: qHTS for the HT-1080-NT fibrosarcoma cell line | 360,000 tested, 1.6% active | Potency, µM (top dose mostly 46.1 µM), for inactives: at the highest dose activity, negative = less viability, actives largely listed as cytotoxic | HT-1080-NT fibrosarcoma viability, CellTiter-Glo ATP luminescence, 48 h;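 also: NT is the 2HG producing partner of a matched IDH1 knockdown line; potency is read from the fitted curve at half-maximal effect; 0% = DMSO-treated cells and -100% = media-only wells without cells; nearly all actives have a fitted effect of over 55% in size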
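Viability of the 2HG-overproducing fibrosarcoma line after 48 hours of compound exposure at 37 degrees C was determined by luminescence with CellTiter-Glo, and concentration-effect curves were then fitted and categorized.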
DT40 TDP1 no CPT: qHTS for Inhibitors of human tyrosyl-DNA phosphodiesterase 1 (TDP1): qHTS in cells in absence of CPT; 420,000 tested, 15% active; Potency, µM (top dose mostly 46.2 µM), for the others: top-dose activity change, negative = growth inhibition, most hits filed as inhibitors; DT40 Tdp1-/- hTDP1 cells, no CPT, ATP luminescence, 48 h; also: potency is read from the fitted curve at half-maximal effect; nearly all actives have a fitted effect of over 55% in size
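Readout: luminescence from CellTiter-Glo after 30 min in the dark at RT. Cells: DT40 Tdp1-/- with stable hTDP1, 400/well. Exposure: compounds alone, ≥48 hr, 37 °C.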
TDP1 cell CPT: qHTS for Inhibitors of human tyrosyl-DNA phosphodiesterase 1 (TDP1): qHTS in cells in presence of CPT. 420,000 tested, 12% active. Potency, µM (top dose mostly 46.2 µM), inactives show top-dose activity change, negative = growth inhibition, hits mostly inhibitors. AID 686979, 2013. chicken DT40 Tdp1-/-;hTDP1 cells + 20 nM CPT, ATP luminescence, 48 h; also: potency is read from the fitted curve at half-maximal effect; nearly all actives have a fitted effect of over 55% in size
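Cell growth measured by CellTiter-Glo luminescence after a minimum 48 h, 37 C compound exposure with 20 nM CPT in Tdp1-knockout DT40 cells stably expressing hTDP1, seeded 400/well; qHTS titration format.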
IL-1B inflam inh: qHTS for Inhibitors of Inflammasome Signaling: IL-1-beta AlphaLISA Primary Screen; activity change, % at 57.5 µM; THP-1 LPS/ATP IL-1B secretion, AlphaLISA, 16 h; hits give low values; 360,000 tested, 4.7% active; in the data active = activity change below about -50%; inconclusive = mostly about -30% to -49%
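Secreted IL-1B measured by AlphaLISA bead assay after 16 h compound exposure of THP-1 cells; compounds (final up to 57.5 uM) added 1 h before LPS (250 ng/mL) and ATP (1.25 mM) stimulation; lower signal means less secretion.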
Active calls of the source: *; ? = inconclusive; / = no result shown; [ ] = dose if it differs, or a comment. Unless noted, calls follow the shape of the dose curve; as a rule, active = well fitted curve in the direction sought with a large enough effect; inconclusive = small, poorly fitted or top-dose-only effect, or another doubt; inactive = no such curve, though single readings can be large; an effect the other way counts as inactive or inconclusive. Unless noted, % is scaled to controls: 0 for no effect and ±100 for the full control effect.

SMILES | HT1080 IDH1KD tx | HT1080NT lethal | DT40 TDP1 no CPT | TDP1 cell CPT | IL-1B inflam inh
COc1cccc2sc(Nc3nnc(-c4cccs4)o3)nc12 | ? | -28.5% | 8.2µM* | 3.66µM* | 75.3
CC(C)(C)c1ccc(/C=C/C(=O)Nc2ccncc2)cc1 | ? | ? | 7.31µM* | 10.3µM* | ?
Cc1ccccc1NC(=O)c1c2c(nc3ccccc13)C(=O)N(C1CCCCC1)C2 | / | / | 20.6µM* | ? | /
CC(=O)Nc1ccc(NC(=O)c2cc([N+](=O)[O-])cc([N+](=O)[O-])c2)cc1 | -1.5% | -5.0% | -29.1% | ? | 41.4
O=C(Nc1nc(-c2ccccc2)cs1)C1CCCCN1S(=O)(=O)c1ccccc1 (centres undefined) | ? | ? | 23.1µM* | 25.9µM* | -8.3
COc1cc(C2SCC(=O)N2CCc2ccc(OC)c(OC)c2)ccc1O (centres undefined) | 14.5% | 2.6% | -8.2% | 3.8% | 60.6
CCOC(=O)C1=CN(Cc2cccc(F)c2)S(=O)(=O)N(C)C1CCc1ccccc1 (centres undefined) | -4.5% | -5.0% | ? | ? | 24.4
COC(=O)[C@@]1(Cc2ccc(F)cc2)[C@H]2c3cc(C(=O)N4CCCC4)n(Cc4ccc(C)c(F)c4F)c3C[C@H]2CN1C(=O)c1ccccc1 | ? | ? | 23.1µM* | ? | 0.0
O=[N+]([O-])c1ccc(C=NNc2ccc(S(=O)(=O)O)cc2)cc1 | 6.4% | 0.9% | -5.6% | -16.7% | 0.0
OC1(c2ccccc2)CN(c2ccccc2)C2=[N+]1CCS2 (centres undefined) | 1.1% | 4.5% | -28.1% | ? | -66.4*
CC(C)(C)c1ccc(C(=O)O)c(C(=O)c2ccc(C(=O)O)cc2)c1 | 15.4% | -5.9% | ? | -16.1% | -1.2
COC(=O)C1=C(C)NC(C)=C([N+](=O)[O-])[C@@H]1c1ccccc1C(F)(F)F | / | / | 29.9µM* | 29.9µM* | /
CCC1CN(CCNC(=O)c2ccccc2-n2cccn2)Cc2cc(OC)ccc2O1 (centres undefined) | / | / | -1.2% | -6.9%[9.04 µM] | /
C=CCn1c(SCC(=O)N2CCOCC2)nc2ccccc2c1=O | 6.7% | 15.1% | 8.1% | -24.2% | 12.7
O=C(O)COc1ccc2c3c(c(=O)oc2c1)CCC3 | 22.1% | 20.0% | -6.8% | -14.9% | 19.4
CCOC(=O)C1CCCN(C(=O)c2cnn(-c3nccc(-c4cc(C)sc4C)n3)c2C)C1 (centres undefined) | / | / | ? | 2.5%[9.04 µM] | /
COc1ccc(C(=O)Nc2nc3n(n2)C(c2ccc(Cl)cc2)C=C(c2ccccc2)N3)cc1OC (centres undefined) | / | / | 14.6µM* | 14.6µM* | /
CCOc1ccc(-c2nc(Cn3c(=O)cc(C)c4c(C)nn(-c5ccccc5)c43)c(C)o2)cc1 | / | / | 16.0% | 2.8% | /
O=C(NCCCN1CCOCC1)c1ccc(CS(=O)(=O)Cc2ccc(Cl)cc2)o1 | 38.8% | 19.1% | -0.9% | -1.3% | 7.4
CCc1ccc2oc(=O)cc(CN3CCN(c4ccc(F)cc4)CC3)c2c1 | -24.1% | -23.1% | 16.4µM* | ? | 11.1
CC(C)Cn1c(N)c(C(=O)CSc2nccn2C)c(=O)n(C)c1=O | -0.7% | 2.1% | ? | 0.3% | 12.2
CC(=O)Nc1sc(N/N=C\c2ccccc2F)nc1-c1cccs1 | 2.4% | -6.3% | -26.3% | -23.8% | -14.0
Cc1ccc(Cn2c(Sc3ncccn3)nc3c2c(=O)[nH]c(=O)n3C)cc1 | -7.9% | ? | 16.4µM* | ? | 14.7
CCCn1c(NCc2ccc3c(c2)OCO3)nc2ccccc21 | -15.8% | ? | ? | ? | ?
Cn1c(=O)c(=O)n(C)c2cc(N3CCCC3)c(NC(=O)c3ccccc3Cl)cc21 | / | / | ? | -6.4% | /
SMILES | HT1080 IDH1KD tx | HT1080NT lethal | DT40 TDP1 no CPT | TDP1 cell CPT | IL-1B inflam inh
CCN1CCN(Cc2ccc(NC(=O)c3ccc(C)c(NC(=O)C[C@@H]4NC(=O)[C@H](Cc5ccccc5)NC4=O)c3)cc2C(F)(F)F)CC1 | 0.0% | 9.5% | 0.0% | 4.6% | 63.6
CC1(C)Cc2c(cnn2-c2ccc(F)cc2)C(NC(=O)c2ccoc2)C1 (centres undefined) | 14.4% | 2.7% | 0.2% | -24.7% | 3.2
COC(=O)Nc1ccc(S(=O)(=O)N2CCC(C(=O)NCc3ccc4c(c3)OCO4)CC2)cc1 | 1.3% | -3.0% | -15.5% | -18.0% | 12.1
CCN(Cc1cc2cccc(C)c2[nH]c1=O)C(=O)c1ccccc1OC | -1.9% | -3.2% | 23.1µM* | ? | -2.8
C[n+]1ccccc1Nc1cc([N+](=O)[O-])ccc1N | 3.1% | 1.4% | 3.8% | 0.7% | ?
COc1ccccc1CNC(=O)C1(C)CCN1C(=O)Cc1ccc(-c2ccccc2)cc1 (centres undefined) | ? | ? | 14.6µM* | 16.4µM* | -23.4
COc1ccccc1-c1oc2ccccc2c1C#CC1(N)CCCCC1 | -5.5% | -12.0% | 14.6µM* | 16.4µM* | ?
O=C(Nc1ccccc1)Nc1snnc1C(=O)Nc1cccc(O)c1 | -17.2% | 3.5% | ? | -5.1% | 84.1
NC(N)=NS(=O)(=O)c1ccc(NC(=S)NC(=O)/C=C/c2ccc(F)cc2)cc1 | -4.1% | -0.9% | -0.6% | -13.0% | 0.4
CCn1c(=O)n(CC)c2cc(N3CCCC3)c(NC(=O)c3ccccc3)cc21 | -15.7% | -8.2% | 9.2µM* | 20.6µM* | ?
CCOC(=O)c1[nH]c2c(c1C)C(=O)CC(c1ccc(F)cc1)C2 (centres undefined) | 2.91µM* | 2.06µM* | 0.651µM* | 0.731µM* | 126.1
O=C(Nc1ccccc1)c1ccc(CN2CCc3ccccc3C2)cc1 | -25.8% | -10.6% | -29.5% | -17.1% | -4.0
Cc1c(C2(O)CCCCC2)[nH]c2cc(C(F)(F)F)ccc12 | ? | ? | 16.4µM* | 20.6µM* | -64.7*
NC(N)=Nc1nc(CSCC/C(N)=N\S(N)(=O)=O)cs1 | / | / | 2.6% | 2.9% | /
CCOc1ccc(NC(=O)CN(C)C(=O)c2cccnc2Sc2ccc(Cl)cc2)cc1OCC | -2.1% | -3.3% | ? | ? | 15.1
CCc1ccccc1NC(=O)CSc1nnc(C2CC2)n1CC1CCCO1 (centres undefined) | 0.0% | 2.0% | ? | -24.4% | -3.3
CC1(C(=O)NCc2cccc(Cl)c2)Cc2c(-c3ccccc3)ccnc2O1 (centres undefined) | ? | -23.7% | 8.2µM* | 16.4µM* | 19.6
CC(c1ccco1)N(Cc1ccco1)C(=O)Nc1ccccc1 (centres undefined) | 3.3% | 0.0% | -29.4% | -22.1% | -0.5
COc1ccc(/C=N/OC(=O)Nc2ccccc2)cc1[N+](=O)[O-] | 5.6% | 1.1% | -17.2% | 4.2% | -23.0
O=[N+]([O-])c1cccc(-c2ccc(SCc3cccnc3)nn2)c1 | ? | -22.0% | ? | ? | -79.6*
